Experimental data from article PMC3218832.

Assays:
Assay in all cases: protein binding microarray; high values mean tight binding
Details in all cases: dsDNA, one strand shown
RELARELA (p65 homodimer) = RELARELA (p65 homodimer) (Homo sapiens, UniProt Q04206 1-307)
p50p50 homodimer = p50p50 homodimer (Homo sapiens, UniProt P19838 7-356)
p52p52 homodimer = molecular target: T1, p52p52 homodimer (Homo sapiens, UniProt Q00653 4-332)
T1 sequence: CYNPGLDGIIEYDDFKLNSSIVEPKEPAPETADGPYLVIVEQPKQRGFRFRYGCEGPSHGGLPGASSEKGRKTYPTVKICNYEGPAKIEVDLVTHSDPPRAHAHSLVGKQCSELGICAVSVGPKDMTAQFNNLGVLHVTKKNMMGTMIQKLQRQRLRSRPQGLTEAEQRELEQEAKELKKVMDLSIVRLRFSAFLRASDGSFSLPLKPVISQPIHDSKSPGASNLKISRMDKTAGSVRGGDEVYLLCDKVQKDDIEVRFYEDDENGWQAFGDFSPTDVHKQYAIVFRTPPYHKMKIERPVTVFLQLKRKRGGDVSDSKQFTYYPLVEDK

[1] = molecular target: RELA (p65) subunit of heterodimer;p50 subunit (Homo sapiens;Homo sapiens, UniProt Q04206;P19838 1-307;7-356)
[2] = molecular target: RELA (p65) subunit of heterodimer;p52 subunit (Homo sapiens;Homo sapiens, UniProt Q04206;Q00653 1-307;4-332)
RELB subunit;p50 subunit = RELB subunit;p50 subunit (Homo sapiens;Homo sapiens, UniProt Q01201;P19838 120-401;7-356)
RELB subunit;p52 subunit = molecular target: T2, RELB subunit;p52 subunit (Homo sapiens;Homo sapiens, UniProt Q01201;Q00653 120-401;4-332)
T2 sequence 1: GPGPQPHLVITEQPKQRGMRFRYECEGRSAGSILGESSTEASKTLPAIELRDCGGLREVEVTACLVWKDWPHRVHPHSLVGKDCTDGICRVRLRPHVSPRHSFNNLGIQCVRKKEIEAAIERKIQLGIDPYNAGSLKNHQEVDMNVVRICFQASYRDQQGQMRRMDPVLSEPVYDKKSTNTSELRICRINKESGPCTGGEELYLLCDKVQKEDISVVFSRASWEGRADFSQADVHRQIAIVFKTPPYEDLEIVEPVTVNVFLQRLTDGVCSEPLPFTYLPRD
T2 sequence 2: T1 sequence

[3] = molecular target: C-Rel subunit;p50 subunit (Homo sapiens;Homo sapiens, UniProt Q04864;P19838 1-285;7-356)
[4] = molecular target: T3, C-Rel subunit;p52 subunit (Homo sapiens;Homo sapiens, UniProt Q04864;Q00653 1-285;4-332)
T3 sequence 1: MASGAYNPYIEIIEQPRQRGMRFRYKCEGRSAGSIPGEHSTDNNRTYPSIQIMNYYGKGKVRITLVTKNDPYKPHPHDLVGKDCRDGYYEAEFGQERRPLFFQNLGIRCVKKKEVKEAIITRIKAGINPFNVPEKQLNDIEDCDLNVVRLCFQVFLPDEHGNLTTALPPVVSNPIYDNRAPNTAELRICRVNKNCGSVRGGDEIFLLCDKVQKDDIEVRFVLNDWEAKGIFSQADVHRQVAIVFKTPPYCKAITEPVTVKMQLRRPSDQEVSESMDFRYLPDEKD
T3 sequence 2: T1 sequence

Sequence of p50p50 homodimer (P19838 7-356): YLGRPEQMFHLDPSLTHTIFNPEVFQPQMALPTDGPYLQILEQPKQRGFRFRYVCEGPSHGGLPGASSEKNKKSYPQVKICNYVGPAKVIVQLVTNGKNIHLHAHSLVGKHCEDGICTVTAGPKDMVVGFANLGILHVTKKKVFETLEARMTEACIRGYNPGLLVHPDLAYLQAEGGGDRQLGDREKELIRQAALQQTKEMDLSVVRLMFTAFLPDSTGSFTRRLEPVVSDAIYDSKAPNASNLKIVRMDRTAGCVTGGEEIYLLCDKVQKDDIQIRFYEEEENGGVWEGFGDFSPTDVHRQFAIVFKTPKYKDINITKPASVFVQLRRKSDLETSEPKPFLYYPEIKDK
Sequence of RELA (p65) subunit of heterodimer;p50 subunit (Q04206 1-307, chain 1 of 2): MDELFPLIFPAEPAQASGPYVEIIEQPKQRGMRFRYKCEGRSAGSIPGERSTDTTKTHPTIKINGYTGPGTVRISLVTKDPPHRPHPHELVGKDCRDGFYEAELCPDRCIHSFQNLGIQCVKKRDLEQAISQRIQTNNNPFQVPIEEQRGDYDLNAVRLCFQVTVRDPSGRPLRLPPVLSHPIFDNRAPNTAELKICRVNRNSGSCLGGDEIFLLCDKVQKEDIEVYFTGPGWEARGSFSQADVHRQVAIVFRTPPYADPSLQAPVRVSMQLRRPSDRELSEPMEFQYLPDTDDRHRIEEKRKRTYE
Sequence of RELA (p65) subunit of heterodimer;p50 subunit (P19838 7-356, chain 2 of 2): as the sequence (P19838 7-356) above
Sequence of RELARELA (p65 homodimer) (Q04206 1-307): as the sequence (Q04206 1-307, chain 1 of 2) above

Sequence	binding signal (RELARELA (p65 homodimer)) [z-score]	binding signal (p50p50 homodimer) [z-score]	binding signal (p52p52 homodimer) [z-score]	binding signal [1] [z-score]	binding signal [2] [z-score]	binding signal (RELB subunit;p50 subunit) [z-score]	binding signal (RELB subunit;p52 subunit) [z-score]	binding signal [3] [z-score]	binding signal [4] [z-score]
GAGAGCCCCCC	-1.07	1.13	0.398	0.853	0.722	0.759	0.733	0.773	0.389
CAGAATACCCT	0	1.12	0.546	0.635	0.477	0.743	0.882	0.496	0.421
AAATGGACCCC	-0.781	-0.458	-0.348	-0.532	-0.428	-0.448	-0.0987	-0.615	-0.473
AGAATGACCCC	-0.278	-0.204	-0.112	-0.177	-0.287	-0.428	-0.388	-0.442	-0.311
AAGTGGGCCCT	-0.584	-0.904	-0.603	-0.886	-0.714	-0.762	-0.527	-1.25	-0.634
GGAGTCGTCCT	-0.136	-1.28	-0.582	-0.993	-0.875	-1.03	-0.714	-1.4	-0.812
GAGTTGCCCCC	0.487	1.04	0.557	1.06	0.811	0.918	0.947	1.16	0.676
AGATGAATCCT	-0.706	-1.32	-0.542	-1	-0.972	-1.28	-1.16	-1.39	-0.907
AGGTAGGTCCC	-0.0694	-0.0842	0.305	-0.0951	0.0859	0.0975	0.178	0.0304	0.122
CAGAGTGCCCT	-0.65	-1.13	-0.629	-0.784	-0.964	-0.897	-0.973	-0.975	-0.713
CGAGAATCCCT	-0.154	0.393	0.327	0.25	0.284	0.305	0.573	0.277	0.32
CGGTGGTTCCT	0.0744	0.731	1.05	0.41	0.701	0.293	0.552	-0.0201	0.719
AGAAGATTCCT	0.055	-1.1	-0.567	-0.642	-0.681	-0.914	-0.843	-0.495	-0.373
CGGAACGTCCC	1.16	0.116	0.505	0.933	0.956	0.184	0.327	0.44	0.748
AAAGGCCTCCC	-1.18	-0.959	-0.552	-0.794	-0.782	-0.857	-0.868	-1.17	-0.735
